Fewer than 10 of roughly 52,000 compounds were called active.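 How the source made its calls: active means IC50 under 40 µM in the dose-response test; inactive means IC50 of 40 µM or more, or never dose-tested.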 Only a sample is shown.
These compounds were tested against Tyrosine-protein phosphatase non-receptor type 22 (Homo sapiens) (UniProt Q9Y2R2) (assay: LYP phosphatase inhibitors, primary screen, biochemical, DiFMUP fluorescence, recombinant catalytic domain, 10 µM (AID 606)). Conditions: at 10 µM, active compounds read high.
Tyrosine-protein phosphatase non-receptor type 22 (Homo sapiens), sequence (Q9Y2R2 whole entry, looked up, the tested form may be a part): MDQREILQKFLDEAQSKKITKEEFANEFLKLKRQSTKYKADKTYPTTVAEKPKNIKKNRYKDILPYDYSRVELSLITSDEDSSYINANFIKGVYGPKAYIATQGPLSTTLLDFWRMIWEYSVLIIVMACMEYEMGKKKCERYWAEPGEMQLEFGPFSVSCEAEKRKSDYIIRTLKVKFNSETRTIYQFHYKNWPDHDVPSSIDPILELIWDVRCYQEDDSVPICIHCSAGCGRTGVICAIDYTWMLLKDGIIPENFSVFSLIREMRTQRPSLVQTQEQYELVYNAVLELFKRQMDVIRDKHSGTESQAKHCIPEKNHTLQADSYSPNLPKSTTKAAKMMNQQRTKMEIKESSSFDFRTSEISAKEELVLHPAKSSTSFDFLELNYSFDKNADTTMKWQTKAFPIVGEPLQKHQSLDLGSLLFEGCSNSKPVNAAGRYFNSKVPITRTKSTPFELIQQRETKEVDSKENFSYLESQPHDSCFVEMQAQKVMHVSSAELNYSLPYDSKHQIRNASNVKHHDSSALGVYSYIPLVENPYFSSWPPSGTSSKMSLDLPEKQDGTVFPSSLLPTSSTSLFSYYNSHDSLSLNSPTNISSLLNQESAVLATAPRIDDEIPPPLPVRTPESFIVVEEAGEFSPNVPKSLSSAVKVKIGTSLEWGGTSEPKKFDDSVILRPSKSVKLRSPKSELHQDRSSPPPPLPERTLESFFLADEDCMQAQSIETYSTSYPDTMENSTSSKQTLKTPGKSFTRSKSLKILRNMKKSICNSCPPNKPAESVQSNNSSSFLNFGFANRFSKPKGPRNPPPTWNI

inhibition, inactive:
O=C(NCc1ccccc1)c1ccc(COCC(F)(F)F)o1 11.7%, CCN1C(=Nc2ccc(Cl)cc2)SC/C1=C\C(=O)OC 6.44%, COc1ccc(C2CC(c3cccc(C)c3)n3ncnc3N2)cc1 (centres undefined) 16.6%, CC1CCC(NC(=O)CN2C(=O)C3CCCN3c3ncc(Cl)cc32)CC1 (centres undefined) -36.6%, Cc1cc(N2CCN(C(c3ccccc3)c3ccc(Cl)cc3)CC2)n2ncnc2n1 (centres undefined) 3.46%, O=C(Nc1ccccn1)C1CCN(S(=O)(=O)c2cccs2)CC1 4.65%, COc1ccc(CCNC(=O)CC2Oc3ccc(Cl)cc3NC2=O)cc1OC (centres undefined) -7.5%, CC(=O)Nc1ccc(C(=O)OCCC(C)C)cc1 -3.58%, Cc1nc2ccc(S(=O)(=O)NCC(=O)N(C)Cc3ccco3)cc2s1 4.87%, CNC(=O)c1ccccc1NC(=O)c1cccc(S(=O)(=O)N2CCC(C)CC2)c1 -7.79%, CCc1ccc2c(COn3nnc4ccc(S(=O)(=O)N(C)C)cc43)cc(=O)oc2c1 -1.03%, CCCSCCCNC(=O)CC1Oc2ccccc2NC1=O (centres undefined) 2.3%, Cc1cccc(Nc2ncnc3nc[nH]c23)c1 -1.47%, CCOCCCNCc1ccc(OC)c(OC)c1 6.63%, CCOC(=O)C1CCN(C(=O)CN(c2cccc(OC)c2)S(=O)(=O)c2ccccc2)CC1 -2.95%, COc1ccccc1OCCC(=O)OCCN1C(=O)c2ccccc2C1=O -6.96%, O=C(Cn1cnc2ccccc2c1=O)N1CCN(Cc2ccccc2)CC1 15.4%, CC(C)(C)c1ccc(S(=O)(=O)N2CCCCC2C(=O)NCc2ccccn2)cc1 (centres undefined) 11%, CCOc1ccc(NC(=O)CSc2nnc(-c3ccccn3)n2N)cc1 6.01%, Cc1c(NC(=O)C2CCCN(S(=O)(=O)c3cnc[nH]3)C2)c(=O)n(-c2ccccc2)n1C (centres undefined) 8.93%, COc1ccc2c(C)cc(SCC(=O)N3CCOCC3)nc2c1 8.83%, Cc1cc(=O)[nH]c(SCC(=O)c2ccc(C(C)C)cc2)n1 10.2%, COC(=O)C1=C(C)n2nnnc2NC1c1cc2ccccc2o1 (centres undefined) 12.9%, COc1cccc(NC(=O)CN(c2cccc(F)c2)S(C)(=O)=O)c1 -7.34%, Cc1cc(C)c(S(=O)(=O)N(C)Cc2cnn(C)c2)c(C)c1 7.74%, Cc1ccc(-c2cc(C(=O)NCc3ccccn3)no2)cc1 6.16%, CC1(C)Cc2ccccc2-c2nnc(-c3ccc(O)cc3)n21 5.6%, COc1ccc(C(=O)N2CCN(c3ccc(C)cc3)CC2)cc1OC -3.18%, CCNC(=O)CC1C(=O)N(c2ccccc2)C(=O)N1CCC(C)C (centres undefined) 5.24%, COc1ccccc1-n1c(CNC(=O)c2ccco2)nnc1SCC(=O)Nc1nccs1 3.45%, CCOC(=O)Cn1c(=N)n(Cc2ccccc2)c2ccccc21 -0.97%, Cn1c(CN2CCOCC2)nc2cc(NC(=O)c3ccccc3Cl)ccc21 10.7%, Cc1cc(C)n2nc(C(=O)Nc3ccccc3N3CCOCC3)nc2n1 15.1%, CCCn1c(N)c(C(=O)CN2CCN(S(=O)(=O)c3cccs3)CC2)c(=O)[nH]c1=O -0.47%, CCCN(c1ccc(OCC)cc1)c1ncnc2nc[nH]c12 16.1%, CC1(C)Cc2c(sc(NC(=O)c3ccco3)c2C#N)CO1 4.29%, CC(=O)c1ccc(OCCCC(=O)n2nnc3ccccc32)cc1 14.1%, Cc1cc(C(F)(F)F)nc(SCC(=O)Nc2ccccc2)n1 0.2%, C=CCSc1nc(C)c(CC(=O)OCCCC)c(=O)[nH]1 2.59%, CCOC(=O)c1oc2c(CN3CCCCC3C)c(O)ccc2c(=O)c1-c1ccc(OC)c(OC)c1 (centres undefined) 15.8%, CC(=O)NC(c1ccccc1)c1nc2ccccc2[nH]1 (centres undefined) -1.04%, CCCn1c(NCc2ccco2)nc2ccccc21 11.7%, COc1ccc(CCNc2cc(=O)[nH]c(N)n2)cc1 16.4%, COC(=O)c1ccc(CSc2nc3scc(-c4cccs4)c3c(=O)[nH]2)o1 3.74%, COc1ccc(NC2CCN(C3CC(=O)N(c4ccc(F)c(Cl)c4)C3=O)CC2)cc1 (centres undefined) 4.79%, COc1ccc(CC(=O)N2CCN=C2SC)cc1 7.94%, O=S(=O)(Nc1ccc2c(c1)oc1ccccc12)N1CCCC1 -2.32%, Cc1ccc(S(=O)(=O)/N=C(/Nc2nc(C)cc(C)n2)N2CCOCC2)cc1 2.14%, Cc1nnc(NCc2ccco2)c2ccccc12 5.7%
